Active and inactive are the calls of the source. Calls follow the shape of the dose curve; as a rule, active = well fitted activation curve with a large enough effect; inconclusive = small, poorly fitted or top-dose-only effect; inactive = flat fitted curve, though single readings scatter.
Experiment: Cellular Toxicity (caspase-3) SHSY5Y (AID 657)
Settings: SH-SY5Y caspase-3 activation, DMSO zero, 10 µM staurosporine = 100%; series mostly up to 91.7 µM
From the text: NIH Chemical Genomics Center [NCGC]
NIH Molecular Libraries Screening Centers Network [MLSCN]
National Institutes of Environmental Health Sciences [NIEHS]
National Toxicology Program [NTP]
We have developed a 1536-well cell-based assay for quantitative high throughput screening (qHTS) against a number of cell lines to determine in vitro caspase 3/7 activity of small molecules. This particular assay uses the SH-SY5Y cell line which is derived from human neuroblastoma.
NCGC Assay Protocol Summary:
The Caspase-Glo 3/7 assay (Promega) is a homogeneous method to measure caspase-3 and caspase-7 activities in cultured cells. The quantitation of caspase 3/7 activity is based on the cleavage of a peptide-aminoluciferin substrate. After caspase cleaves the substrate the free aminoluciferin is liberated and serves as the substrate of luciferase, which generates the light. The luminescent signal is proportional to the amount of caspase 3/7 activity present.
Using the Caspase-Glo 3/7 assay, the amount of caspase 3/7 activity was measured in the SH-SY5Y cell line with complete culture medium following compound treatment for 16 hours. The assay was performed in opaque white 1536-well plates. In the screen, staurosporine and doxorubicin were used as positive controls. Library compounds were measured for their ability to cause the activation of caspase 3/7 in the cell line, as reflected by an increase in luminescence signal, in a concentration-dependent manner. Data were normalized to the controls for basal activity (DMSO only) and 100% stimulation (10 uM staurosporine). AC50 values were determined from concentration-response data modeled with the standard Hill equation.
qHTS protocol for caspase 3/7 assay in SH-SY5Y cells
[Step] [Parameter] [Value] [Description]
1. Reagent; 5 uL; 1500 SH-SY5Y cells/well
2. Time; 5 hr; 37 °C incubation
4. Controls; 23 nL; doxorubicin 7 pM to 100 uM & staurosporine 1.4 pM to 20 uM
5. Time; 16 hr; 37 °C incubation
6. Reagent; 5 uL; Caspase-Glo 3/7 reagent
7. Time; 1 hr; Room Temperature
8. Detection; Luminescence; Viewlux plate reader
Keywords: caspase 3/7, apoptosis, SH-SY5Y cell line, luminescence, NTPHTS, NTPHTS_NCGC, NIEHS, EPA, DSSTox, MLSMR, MLSCN, NIH Roadmap, qHTS, NCGC

Compound	outcome
COc1ccc(CN(CCN(C)C)c2ccccn2)cc1	inactive
CN=C(NC#N)NCCSCc1nc[nH]c1C	inactive
Nc1ncn([C@@H]2O[C@H](CO)[C@@H](O)[C@H]2O)c(=O)n1	inactive
NC(=Nc1ccccc1)Nc1ccccc1	inactive
COC(=O)[C@H]1[C@H]2C[C@@H]3c4[nH]c5cc(OC)ccc5c4CCN3C[C@H]2C[C@@H](OC(=O)c2cc(OC)c(OC)c(OC)c2)[C@@H]1OC	inactive
COc1cc(Cc2cnc(N)nc2N)cc(OC)c1OC	inactive
CCCCOCCOCCOCc1cc2c(cc1CCC)OCO2	inactive
NC(=O)N1c2ccccc2C=Cc2ccccc21	inactive
O=c1[nH]c(=O)n([C@H]2C[C@H](O)[C@@H](CO)O2)cc1Br	inactive
CCCCNC(=O)NS(=O)(=O)c1ccc(C)cc1	inactive
Nc1nc(N)c2nc(-c3ccccc3)c(N)nc2n1	inactive

Reference: PubChem BioAssay (NCATS)
